Laboratory results published in PubChem BioAssay (NCI).
The panel holds about 83,000 compounds, 20% with a hit somewhere; the sample as a whole holds those more often.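 Activity criterion: percent growth below 10, measured after cells in 96-well plates were exposed to a single compound concentration for 48 hours.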 Values without a mark were called inactive. Activity calls are given as the source filed them.

Experiments:
Assay in all cases: NCI-60 one-dose screen, 48 h (100 = growth as untreated, 0 = no growth, -100 = all killed)
Settings in all cases: 10 µM unless noted
NCI-H23 lung = tested on: NCI-H23 lung
NCI-H226 lung = tested on: NCI-H226 lung
NCI-H322M lung = tested on: NCI-H322M lung
HOP-62 NSCLC = tested on: HOP-62 NSCLC
NCI-H460 lung = tested on: NCI-H460 lung
HOP-92 NSCLC = tested on: HOP-92 NSCLC
NCI-H522 lung = tested on: NCI-H522 lung
A549/ATCC NSCLC = tested on: A549/ATCC NSCLC
786-0 renal = tested on: 786-0 renal
COLO 205 colon = tested on: COLO 205 colon

## Cc1[nH]c(C2CC(c3ccc(C(F)(F)F)c(F)c3)=NN2C)c(C)c1C(=O)NCC(F)(F)F (stereo not given)
NCI-H23 lung
  growth: 95.4%
NCI-H226 lung
  growth: 93.3%
NCI-H322M lung
  growth: 92.7%
HOP-62 NSCLC
  growth: 106%
NCI-H460 lung
  growth: 101%
HOP-92 NSCLC
  growth: 114%
NCI-H522 lung
  growth: 88.9%
A549/ATCC NSCLC
  growth: 95.5%
786-0 renal
  growth: 109%
COLO 205 colon
  growth: 114%

## O=C(Nc1ncc(Cc2ccccc2)s1)c1ccc2c(c1)OCCO2
NCI-H23 lung
  growth: 30.8%
NCI-H226 lung
  growth: 12.8%
NCI-H322M lung
  growth: 50.1%
HOP-62 NSCLC
  growth: 25.5%
NCI-H460 lung
  growth: 5.11% (active)
HOP-92 NSCLC
  growth: 57.8%
NCI-H522 lung
  growth: -3.58% (active)
A549/ATCC NSCLC
  growth: 16.6%
786-0 renal
  growth: 33.1%
COLO 205 colon
  growth: -13.3% (active)

## O=C1C(c2c(O)[nH]c3ncccc23)=Nc2ccccc21
NCI-H23 lung
  growth: 76%
NCI-H226 lung
  growth: 89%
NCI-H322M lung
  growth: 79.7%
HOP-62 NSCLC
  growth: 86.8%
NCI-H460 lung
  growth: 47.7%
HOP-92 NSCLC
  growth: 96.9%
NCI-H522 lung
  growth: 76.3%
A549/ATCC NSCLC
  growth: 82.4%
786-0 renal
  growth: 84.1%
COLO 205 colon
  growth: 82.8%

## C#CCOc1cccc(-c2ncnc3cc(NC(=O)CCl)ccc23)c1
NCI-H23 lung
  growth: 10.3%
NCI-H226 lung
  growth: -11% (active)
NCI-H322M lung
  growth: 71.8%
HOP-62 NSCLC
  growth: -46.2% (active)
NCI-H460 lung
  growth: -18.7% (active)
HOP-92 NSCLC
  growth: -67.1% (active)
NCI-H522 lung
  growth: -77.1% (active)
A549/ATCC NSCLC
  growth: 16.7%
786-0 renal
  growth: -85.4% (active)
COLO 205 colon
  growth: -82.4% (active)

## O=C(Cn1cc(CSc2nc3ccccc3o2)nn1)Nc1ccc([N+](=O)[O-])cc1
NCI-H23 lung
  growth: 97.8%
NCI-H226 lung
  growth: 99.4%
NCI-H322M lung
  growth: 102%
HOP-62 NSCLC
  growth: 83.7%
NCI-H460 lung
  growth: 98.5%
HOP-92 NSCLC
  growth: 95.2%
NCI-H522 lung
  growth: 78.5%
A549/ATCC NSCLC
  growth: 101%
786-0 renal
  growth: 99.1%
COLO 205 colon
  growth: 110%

## CC1=NN(c2cccc(Cl)c2)C(=O)/C1=C\C=C\c1ccccc1
NCI-H23 lung
  growth: 26.3%
NCI-H226 lung
  growth: 3.87% (active)
NCI-H322M lung
  growth: 112%
HOP-62 NSCLC
  growth: 22.3%
NCI-H460 lung
  growth: 101%
HOP-92 NSCLC
  growth: 101%
NCI-H522 lung
  growth: 34.4%
A549/ATCC NSCLC
  growth: 94.5%
786-0 renal
  growth: 35.5%
COLO 205 colon
  growth: 4.77% (active)

## CCN(CC)CCN1C(=O)c2c(c(C)c3c(oc4cc(OC)ccc43)c2C)C1=O
NCI-H23 lung
  growth: 95.9%
NCI-H226 lung
  growth: 27.8%
NCI-H322M lung
  growth: 85.3%
HOP-62 NSCLC
  growth: 95.9%
NCI-H460 lung
  growth: 44.7%
HOP-92 NSCLC
  growth: 100%
NCI-H522 lung
  growth: 91.9%
A549/ATCC NSCLC
  growth: 104%
786-0 renal
  growth: -74% (active)
COLO 205 colon
  growth: 99.1%

## CCCCCCCCNc1ncnc2c1ncn2Cc1nnc2c3ccccc3c(Cl)nn12
NCI-H23 lung
  growth: 59.6%
NCI-H226 lung
  growth: 39.9%
NCI-H322M lung
  growth: 77.8%
HOP-62 NSCLC
  growth: 54.3%
NCI-H460 lung
  growth: 53.3%
HOP-92 NSCLC
  growth: 3.23% (active)
NCI-H522 lung
  growth: 52.9%
A549/ATCC NSCLC
  growth: 73.1%
786-0 renal
  growth: 47.7%
COLO 205 colon
  growth: 65.5%

## O=S(=O)(Nc1ccc(Br)cc1)c1ccc(-c2cnc(C3CC3)o2)cc1
NCI-H23 lung
  growth: 40.8%
NCI-H226 lung
  growth: 67.3%
NCI-H322M lung
  growth: 61.9%
HOP-62 NSCLC
  growth: 27.1%
NCI-H460 lung
  growth: 12.8%
HOP-92 NSCLC
  growth: 43%
NCI-H522 lung
  growth: 11%
A549/ATCC NSCLC
  growth: 40.1%
786-0 renal
  growth: 37.8%
COLO 205 colon
  growth: 23.9%

## COc1ccc2c(c1)C(c1c[nH]c3ccccc13)(c1c[nH]c3ccccc13)CCO2
NCI-H23 lung
  growth: 53.3%
NCI-H226 lung
  growth: 64.1%
NCI-H322M lung
  growth: 66.1%
HOP-62 NSCLC
  growth: 49.1%
NCI-H460 lung
  growth: 47.4%
HOP-92 NSCLC
  growth: 35.6%
NCI-H522 lung
  growth: 6.18% (active)
A549/ATCC NSCLC
  growth: 24.1%
786-0 renal
  growth: 58.8%
COLO 205 colon
  growth: 39.9%

## Brc1ccc(-c2nn(-c3ccccc3)cc2-c2nn[nH]n2)s1
NCI-H23 lung
  growth: 92.7%
NCI-H226 lung
  growth: 85.7%
NCI-H322M lung
  growth: 96%
HOP-62 NSCLC
  growth: 82.7%
NCI-H460 lung
  growth: 102%
HOP-92 NSCLC
  growth: 62.4%
NCI-H522 lung
  growth: 84.1%
A549/ATCC NSCLC
  growth: 93.9%
786-0 renal
  growth: 88.1%
COLO 205 colon
  growth: 120%

## O=C(/C=C/c1ccco1)c1ccc(Nc2ccnc3cc(Cl)ccc23)cc1
NCI-H23 lung
  growth: 82.1%
NCI-H226 lung
  growth: 111%
NCI-H322M lung
  growth: 39.3%
HOP-62 NSCLC
  growth: 104%
NCI-H460 lung
  growth: 36%
HOP-92 NSCLC
  growth: 41.5%
NCI-H522 lung
  growth: 81.9%
A549/ATCC NSCLC
  growth: 62%
786-0 renal
  growth: 76.6%
COLO 205 colon
  growth: 90.4%

## CN(C)CCOc1nc2c3cc([N+](=O)[O-])ccc3nn2c2ccccc12
NCI-H23 lung
  growth: 36.7%
NCI-H226 lung
  growth: 65.3%
NCI-H322M lung
  growth: 59.6%
HOP-62 NSCLC
  growth: 30.2%
NCI-H460 lung
  growth: 4.99% (active)
HOP-92 NSCLC
  growth: 57.3%
NCI-H522 lung
  growth: 46.2%
A549/ATCC NSCLC
  growth: 12.7%
786-0 renal
  growth: 22.7%
COLO 205 colon
  growth: 33.9%

## CC(=O)OCCOc1cc(Cl)c(Cl)cc1Cl
NCI-H23 lung
  growth: 97.4%
NCI-H226 lung
  growth: 101%
NCI-H322M lung
  growth: 112%
HOP-62 NSCLC
  growth: 103%
NCI-H460 lung
  growth: 109%
HOP-92 NSCLC
  growth: 82.3%
NCI-H522 lung
  growth: 86.6%
A549/ATCC NSCLC
  growth: 90.8%
786-0 renal
  growth: 100%
COLO 205 colon
  growth: 121%

## CCOc1ccc(N2C(=O)CCSC2=S)cc1
NCI-H23 lung
  growth: 102%
NCI-H226 lung
  growth: 100%
NCI-H322M lung
  growth: 108%
HOP-62 NSCLC
  growth: 118%
NCI-H460 lung
  growth: 106%
HOP-92 NSCLC
  growth: 89%
NCI-H522 lung
  growth: 90.9%
A549/ATCC NSCLC
  growth: 106%
786-0 renal
  growth: 106%
COLO 205 colon
  growth: 112%

## Clc1ccc(C2=Nn3c(nnc3-c3cc(Cl)cc(Cl)c3Cl)SC2)cc1
NCI-H23 lung
  growth: 65.8%
NCI-H226 lung
  growth: 75.3%
NCI-H322M lung
  growth: 71.4%
HOP-62 NSCLC
  growth: 16.2%
NCI-H460 lung
  growth: 16.4%
HOP-92 NSCLC
  growth: 55.6%
NCI-H522 lung
  growth: 21.4%
A549/ATCC NSCLC
  growth: 58.2%
786-0 renal
  growth: 3.83% (active)
COLO 205 colon
  growth: 40.5%

## CCN(CC)CCOc1ccc(/C(=C(\C)Cc2ccc(OC)cc2)c2ccc(O)cc2)cc1
NCI-H23 lung
  growth: 59.2%
NCI-H226 lung
  growth: 74.6%
NCI-H322M lung
  growth: 54.5%
HOP-62 NSCLC
  growth: 25.8%
NCI-H460 lung
  growth: -36.4% (active)
HOP-92 NSCLC
  growth: 2.96% (active)
NCI-H522 lung
  growth: -9.94% (active)
A549/ATCC NSCLC
  growth: 19.4%
786-0 renal
  growth: -37.1% (active)
COLO 205 colon
  growth: -72.1% (active)

## CO[C@]12C=C/C(=C(/C(=O)OCc3cccnc3)C(=O)CCCCCCCC[C@]3(OC)C=C/C(=C(/C(=O)OCc4cccnc4)C(=O)CCCCCCCC1)O3)O2
NCI-H23 lung
  growth: -75.3% (active)
NCI-H226 lung
  growth: -78.1% (active)
NCI-H322M lung
  growth: -85% (active)
HOP-62 NSCLC
  growth: -33.1% (active)
NCI-H460 lung
  growth: -18.3% (active)
HOP-92 NSCLC
  growth: -28.5% (active)
NCI-H522 lung
  growth: -39.6% (active)
A549/ATCC NSCLC
  growth: -19.6% (active)
786-0 renal
  growth: -64.1% (active)
COLO 205 colon
  growth: -56.5% (active)

## CCN(CC)CCCNc1cc(OC)cc2cccnc12
NCI-H23 lung
  growth: 99.3%
NCI-H226 lung
  growth: 92.7%
NCI-H322M lung
  growth: 107%
HOP-62 NSCLC
  growth: 102%
NCI-H460 lung
  growth: 105%
HOP-92 NSCLC
  growth: 124%
NCI-H522 lung
  growth: 94.7%
A549/ATCC NSCLC
  growth: 108%
786-0 renal
  growth: 102%
COLO 205 colon
  growth: 83.9%

## Cc1nc2cccc(NCc3ccc(C(=O)NO)cc3)c2c(=O)n1-c1ccccc1
NCI-H23 lung
  growth: -16.8% (active)
NCI-H226 lung
  growth: 67.2%
NCI-H322M lung
  growth: 66.8%
HOP-62 NSCLC
  growth: 43.9%
NCI-H460 lung
  growth: 29.3%
HOP-92 NSCLC
  growth: 15.3%
NCI-H522 lung
  growth: -2.46% (active)
A549/ATCC NSCLC
  growth: 34.1%
786-0 renal
  growth: 54.5%
COLO 205 colon
  growth: -37.9% (active)

## O=C1/C(=C/c2ccc(-c3ccc(Cl)cc3)o2)SC(=S)N1CCc1ccc(O)cc1
NCI-H23 lung
  growth: 81.3%
NCI-H226 lung
  growth: 84.1%
NCI-H322M lung
  growth: 70.3%
HOP-62 NSCLC
  growth: 46.8%
NCI-H460 lung
  growth: 9.88% (active)
HOP-92 NSCLC
  growth: 55.3%
NCI-H522 lung
  growth: -18.8% (active)
A549/ATCC NSCLC
  growth: 17.6%
786-0 renal
  growth: 60.9%
COLO 205 colon
  growth: 16.8%
